MARV entry inh: inhibitors of Marburg virus binding or cell entry; Marburg virus pseudotyped entry inhibition, cell reporter; Potency, µM (doses to about 37.8 µM), for inactives: at the highest dose activity change, negative = inhibition, hits mostly inhibitors; actives 1.8% (n = 300,000); AID 540276; calls by dose curve; tested in HEK293 cells; also: potency is read from the fitted curve at half-maximal effect
Lassa entry inh: blocks Lassa virus binding to or entry into cells. Lassa virus pseudotype entry inhibition, cell reporter. Potency, µM (highest dose often 37.9 µM), inactives show at the highest dose activity change, negative = inhibition, actives largely listed as inhibitors. actives 1.2% (n = 300,000). AID 540256; calls by dose curve; tested in HEK293 cells; also: potency is read from the fitted curve at half-maximal effect; nearly all actives have a fitted effect of over 50% in size
HCV inhibitor: HCV inhibition | Huh7.5.1 HCVcc-Cre infection, luciferase reporter, 44 h | Potency, µM (doses to about 41.8 µM), inactives show top-dose activity change, negative = inhibition, most hits filed as inhibitors | actives 3.4% (n = 340,000) | AID 651820; also: potency is read from the fitted curve at half-maximal effect
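Compounds are dispensed onto cells plated 4 h earlier at 1,000 per well, with HCVcc-Cre virus (about 0.5 moi) added next. Following 44 h of culture, luminescent signal is measured for 15 sec after 15 min with substrate at room temperature.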
FBPA Giardia inh: Giardia lamblia aldolase inhibition | A8B2U2 | purified Giardia FBPA | actives 0.71% (n = 290,000) | Potency, µM (top dose mostly 59.6 µM), without a hit: at the top dose activity, negative = inhibition, actives largely listed as inhibitors; also: potency is read from the fitted curve at half-maximal effect; nearly all actives have a fitted effect of over 55% in size
Target sequence (A8B2U2 whole entry, looked up): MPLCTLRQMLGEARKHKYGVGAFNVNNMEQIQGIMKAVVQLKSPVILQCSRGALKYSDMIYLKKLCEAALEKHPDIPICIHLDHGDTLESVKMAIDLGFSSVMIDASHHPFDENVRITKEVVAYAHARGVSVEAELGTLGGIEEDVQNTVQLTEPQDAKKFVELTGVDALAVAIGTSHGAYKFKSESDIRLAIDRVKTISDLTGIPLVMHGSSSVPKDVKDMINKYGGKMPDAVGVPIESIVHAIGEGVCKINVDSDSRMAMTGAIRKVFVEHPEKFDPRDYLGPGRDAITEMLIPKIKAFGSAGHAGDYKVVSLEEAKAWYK
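Giardia FBPA (40 nM reagent) was preincubated 10 min at RT with compound (up to 57.5 uM final), then substrate plus GAPDH/TPI/NAD/arsenate coupling system with diaphorase/resazurin was added; resorufin fluorescence (525/598 nm) was read after 20 min.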
FMDV inh: antivirals against foot and mouth disease virus; FMDV antiviral cell-based qHTS; actives 1.2% (n = 410,000); AID 1159524; Potency, µM (top dose mostly 57.9 µM), for the others: at the highest dose activity change, negative = inhibition, actives largely listed as inhibitors; calls by dose curve; tested in HEK293T cells; also: read-out not given here; potency is read from the fitted curve at half-maximal effect; nearly all actives have a fitted effect of over 45% in size
HCMV inh: blocks human cytomegalovirus replication; HFF cells, HCMV-luciferase reporter, 72 h; hits give low values; activity change, negative = inhibition, % at 57.5 µM; actives 4.5% (n = 410,000); in the data active = activity change below about -60%; inconclusive = no clear call, values can overlap the other calls; inactive = above about -39%
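Cell-based, HFFs, 1000 cells/well, 16 h 37C; cpds in DMSO + HCMV-luc, MOI 1 PFU/cell; 72 h 37C; OneGlo luminescence after 5 min RT; norm. to buffer vs Salinomycin 10uM.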
Starred values were filed as active, the others as inactive; ? = inconclusive; nt = no result shown; [ ] = another dose, or the depositor's remark. In the library only some 8.3% were active in any assay of this set; here they are far more common. Unless noted, calls follow the shape of the dose curve; as a rule, active = well fitted curve in the direction sought with a large enough effect; inconclusive = small, poorly fitted or top-dose-only effect, or another doubt; inactive = no such curve, though single readings can be large; an effect the other way counts as inactive or inconclusive. % is scaled to controls: 0 for no effect and ±100 for the full control effect.

SMILES	MARV entry inh	Lassa entry inh	HCV inhibitor	FBPA Giardia inh	FMDV inh	HCMV inh
CC1CCCCC12NC(=O)N(CC(=O)NCc1ccc3c(c1)OCO3)C2=O (centres undefined)	0.4%[46.1 µM]	6.4%	12.1%	1.4%	8.4%	-80.4*
Cc1cc2n(n1)CCCN2C(=O)Nc1cccc(C)c1C	nt	-11.9%[46.1 µM]	nt	nt	-5.3%	-1.3
CN(C)/C=N/c1c(C#N)cnn1-c1ccc(F)c(Cl)c1	nt	nt	nt	0.1%	nt	nt
COc1ccc(C(C)=O)cc1CSc1nnc(Nc2ccccc2C)s1	-7.8%	-18.3%	?	-0.9%	0.0%	-61.7*
Cc1ccccc1CSc1nnc2[nH]c(=O)cc(C)n12	nt	23.3%[46.1 µM]	nt	nt	-6.3%	?
COc1cccc(C(C)(O)c2nc(-c3cccs3)cs2)c1 (centres undefined)	nt	nt	nt	nt	-11.5%	-79.2*
COCC1CCCN(Cc2ccc3c(c2)CN(C(=O)c2cc(-c4ccccc4)n[nH]2)CCO3)C1 (centres undefined)	nt	nt	nt	nt	-20.2%	nt
C[C@H]1CCC2[C@](C)(CO)[C@@H](O)CC[C@]2(C)[C@@]12CCC(CO)(CCO)O2 (some centres undefined)	19.1%[46.1 µM]	-0.9%[46.1 µM]	7.2%	-1.0%	-15.2%	29.3
C=C(CCN1C=C(C(=O)OCC)C(c2ccccc2)NC1=O)c1ccccc1 (centres undefined)	9.8%[14.2 µM]	nt	nt	nt	nt	nt
CC(C)(C)c1ccc(CN2N=Nc3ccccc3S2(=O)=O)cc1	?	11.2µM*	?	?	?	?
COc1nc(-c2ccccc2)cc(-c2ccc(OC)c(OC)c2)n1	?	-19.1%	1.78µM*	-7.3%	-22.9%	46.1
O=C(O)CCCCCN1C(=O)CSC1=S	?	?	9.6%	7.0%	0.0%	-81.1*
COCCn1c(=O)c(C)nc2cnc(N3CCN(C)CC3)nc21	nt	nt	nt	6.0%	-21.1%	nt
COc1ccc(C2CC(=O)C3=C(C2)NC(C)=C(C#N)C3c2ccc(N(C)C)cc2)cc1 (centres undefined)	?	12.6µM*	12.6%	-22.0%	-14.2%	2.5
O=C(c1cc(F)ccc1F)C1CCCN(Cc2cc(Cl)ccc2O)C1 (centres undefined)	2.4%	-1.1%	?	9.6%	?	-30.0
Cc1nc(Nc2ccc(O)cc2)c2c3c(sc2n1)CCCC3	?	?	?	-26.2%	-21.3%	-75.9*
CCN(CC)CCCNC(=O)c1oc2c(c1C)-c1nn(Cc3ccc(Cl)cc3)cc1CC2	nt	-19.2%[46.1 µM]	nt	nt	-26.7%	-96.6*
CCOC(=O)c1c(C)[nH]c(CCC(=O)NCc2ccc(CC)cc2)c1C	nt	-27.4%[46.1 µM]	nt	nt	-24.2%	-23.7
c1ccc(CN2CCC(Nc3ncnc4sccc34)CC2)cc1	-5.4%[46.1 µM]	-2.8%	-4.1%	3.4%	-14.0%	-29.3
Cc1c(OCc2ccccc2)c(=O)ccn1Cc1ccc(F)cc1	?	-17.3%	1.78µM*	-10.4%	?	-24.7
Cc1ccc(C(C(=O)Nc2ccc3c(c2)OCO3)N(C)C(=O)Cc2c[nH]c3ccccc23)cc1 (centres undefined)	10µM*	?	-13.5%	-6.0%	-12.9%	-29.8
COC(=O)c1[nH]c2ccccc2c1NC(=O)CN1CCN(C/C=C/c2ccccc2)CC1	18.3µM*	?	11.2µM*	0.8%	nt	-61.0*
CN1CCN(C(c2ccc(C(F)(F)F)cc2)c2ccc3cccnc3c2O)CC1 (centres undefined)	?	7.94µM*	11.2µM*	-25.9%	-28.2%	-96.7*
O=C(OCn1ncc(Br)c(Br)c1=O)c1ccc(F)cc1	5.62µM*	12.6µM*	?	3.8%	14.1µM*	nt
CCN(CC)CC(=O)Nc1sc(C)cc1C(=O)c1ccc(C)cc1	?	-8.8%	?	7.7%	-19.4%	23.9
CCOc1cc(NS(=O)(=O)CC)c(OCC)cc1NC(=O)c1ccco1	?	1.4%	?	-18.4%	-6.9%	-77.4*
COCCn1c(C)cc(C(=O)COc2ccc(C)nc2[N+](=O)[O-])c1C	nt	nt	-18.3%	-12.2%	3.55µM*	-93.9*
CC(=O)C1=C(O)C=C2Oc3c(C(C)=O)c(O)c(C)c(O)c3C2(C)C1=O (centres undefined)	nt	nt	nt	13.5%	-20.1%	nt
CCOc1ccccc1NC(=O)C(C)Sc1nc2c(c(=O)[nH]1)CCCC2 (centres undefined)	8.2%[46.1 µM]	11.6%[46.1 µM]	nt	nt	7.5%	14.3

Screening results as filed in PubChem BioAssay.
